Bioassay records: PubChem, National Center for Advancing Translational Sciences (NCATS)
Shown are actives, neighbours in structure and some others; about 2.6% of the full set was active somewhere.
SKOV3 invasion: ovarian cancer metastasis inhibition, 3D TME model; SKOV3ip1-GFP adhesion/invasion on 3D omental model, fluorescence; Potency, µM (titrated, usually from 45.8 µM), without a hit: at the highest dose activity change, negative = inhibition, actives largely listed as inhibitors; 0.1% of 46,000 active; AID 1963576;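 note: plate controls were DMSO wells for no effect and tomatine positive control wells for full effect; nearly all actives have a fitted effect of over 65% in size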
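A 3D layer of primary human omental fibroblasts, mesothelial cells, fibronectin and collagen I, grown 48 hr, received SKOV3ip1-GFP cells in serum-free medium plus compounds at 0.36-46 umol/L. After 2 hr RT and 16 hr 37 C, fixed adherent GFP cells were counted; normalized to DMSO and tomatine.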
S16 viability: S16 Schwann cell cytotoxicity; S16 Pmp22-F2sN Schwann cells viability, CellTiter-Glo, 24 h; 0.48% of 43,000 active; Potency, µM (series often up to 57.5 µM), for the others: at the highest dose activity change, negative = cytotoxicity, actives largely listed as cytotoxic; note: nearly all actives have a fitted effect of over 65% in size
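CellTiter-Glo counter-screen, qHTS, 1536-well. Cells: S16(c9) Pmp22-F2sN, 500-1,000/well in DMEM + 10% FBS. Cpd 23 nL pin transfer, 24 h, 37C/5% CO2. Read: luminescence, CCD imager.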
pS6 MEF inh: inhibitors of mTORC1 signaling in Tsc2-/- p53-/- MEF cells. Tsc2-/- p53-/- MEF, phospho-rpS6 immunofluorescence/PI, 24 h. Potency, µM (titrated, usually from 38.3 µM), without a hit: top-dose activity change, negative = inhibition, usual class: inhibitors. 0.78% of 44,000 active;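 note: plate controls were DMSO for no effect and rapamycin for full effect; nearly all actives have a fitted effect of over 50% in size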
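Tsc2-/-, p53-/- mouse embryonic fibroblasts (empty-vector line) exposed to compound 24 hrs at 37 C, fixed, immunostained for phospho-rpS6 and counterstained with propidium iodide. Acumen laser scanning gives % positive cells from Alexa 488/PI ratio, thresholded using 7.5 nM rapamycin; PI count gives viability.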
PMP22 txn prim: PMP22 gene transcription modulation; AID 1508649; Potency, µM (doses to about 57.5 µM), without a hit: at the highest dose activity change, negative = inhibition, hits mostly inhibitors; S16 Pmp22-F2sN Schwann cells (luciferase reporters placed in the Pmp22 gene), FLuc/NLuc coincidence luminescence, 24 h; 2% of 43,000 active; active = clear falling dose curves in both reporters; inconclusive = both reporters move, but less clearly or upward; inactive = either reporter flat; the % is the NLuc reporter signal
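S16 Schwann cells carrying FLuc/NLuc coincidence reporter in the Pmp22 3' UTR treated with compound 24 h at 37C; FLuc then NLuc luminescence read sequentially by dual-luciferase reagents.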
The depositor's hits bear a star; i = inactive; ? = inconclusive; . = no result shown; [ ] = another dose, or the depositor's remark. Unless noted, calls come from the whole dose curve; as a rule, active = well fitted curve in the direction sought with a large enough effect; inconclusive = small, poorly fitted or top-dose-only effect, or another doubt; inactive = no such curve, though single readings can be large; an effect the other way counts as inactive or inconclusive. Unless noted, % is set by controls: 0 for no effect and ±100 for the full control effect; potency is the fitted concentration of half-maximal effect.

SMILES	SKOV3 invasion	S16 viability	pS6 MEF inh	PMP22 txn prim
CN(CC(=O)N(Cc1ccc(C2CCCCC2)cc1)c1ccc(C(=O)O)c(O)c1)S(=O)(=O)c1c(F)c(F)c(F)c(F)c1F	23%	.	.	.
Cc1ccc(C)c(N2CCN(CCCNC(=O)C3COc4ccccc4C3)CC2)c1 (stereo not drawn)	-24%	?	12µM*	?
CCc1c(C)sc2c1CCN(Cc1cccc(F)c1)C2c1ccccc1 (stereo not drawn)	21%	10µM*	7%	?
Cc1ccn(-c2ccc(-c3ncco3)cc2)c(=O)c1-c1ccc2nc(N)ncc2c1	-18%	.	.	.
O=C(Cn1nc(C(F)(F)F)c2c1CCCC2)Nc1ccc(Br)cc1	?	-15%	-2%	?
CC1CCN(S(=O)(=O)c2ccc(C(=O)Nc3sc4c(c3C(N)=O)CC(C)(C)NC4(C)C)cc2)CC1	?	?	18µM*	?
CO[C@H]1C=CC=C(C)C(=O)NC2=CC(=O)C(NCCN(C)C)=C(C[C@@H](C)C[C@H](OC)[C@@H](O)[C@@H](C)C=C(C)[C@@H]1OC(N)=O)C2=O	-7%	.	.	.
Cc1ccc(C)c(NS(=O)(=O)c2cc3c4c(c2)C(C)C(=O)N4CCC3)c1 (stereo not drawn)	i	-16%	0%	13%
CCc1ccc(-n2c(=O)c3c4c(sc3n(CC(=O)c3ccc(F)cc3)c2=O)CCC4)cc1	-21%	-19%	5.2µM*	?
CCCCN(CC)CCCNC(=O)C1CCN(c2nc3ccc(CC)cc3s2)CC1	?	?	7.4µM*	?
Cc1ccc(S(=O)(=O)C(CNS(=O)(=O)c2ccc(F)c(C)c2)c2cccs2)cc1 (stereo not drawn)	14%	25µM*	-4%	?
O=C(Nc1cccc(C(F)(F)F)c1)c1cnn(-c2cccc(F)c2)c1C1CCNCC1	i	-26%	18µM*	-7%
Cc1c(Cl)cccc1-n1ncc(C(=O)N2CCOCC2)c1C1CCN(C(=O)OC(C)(C)C)CC1	-2%	3%	-9%	1%
O=C(CCS(=O)(=O)c1nc(-c2cccs2)cc(C(F)(F)F)n1)Nc1cccc(O)c1	?	?	13µM*	?
COc1ccc(Cl)cc1NC(=O)CSC1=Nc2ccccc2C2=NC(CCC(=O)NCc3ccc(F)cc3)C(=O)N12 (stereo not drawn)	7%	-23%	2%	?
Cc1c(C(=O)Nc2ccccc2Cl)oc2ccc(S(=O)(=O)N3CCCCCC3)cc12	6%	0%	5%	-16%
Cc1cc(N2CCN(C)CC2)nc2ccc(NC(=O)c3ccc(C(C)(C)C)cc3)cc12	?	?	5.8µM*	?
O=C(Cn1nc(C(F)(F)F)c2c1CCCC2)Nc1cccc(Cl)c1	-10%	20µM*	-18%	?
CCSc1ccccc1C(=O)Nc1ccc(-c2nc3ccccc3s2)c(O)c1	i	?	2.9µM*	-20%
CN(C)c1ccc(Nc2nc3ccccc3n3nnnc23)cc1	4%	?	-1%	14µM*
Oc1ccc(NCc2ccc(OCc3ccccc3Cl)cc2)cc1	i	?	16µM*	?
COc1ccccc1Nc1nn2c(=O)c3ccc(C(=O)NCCc4ccccc4)cc3nc2s1	?	8.9µM*	?	5.6µM*
CC[C@H](C)n1cc(C)c2c(C(=O)NCc3c(C)cc(C)[nH]c3=O)cc(-c3ccc(N4CCNCC4)nc3)cc21	-19%	.	.	.
COc1cc(Nc2nc(SCc3ccccc3Cl)nc3ccccc23)cc(OC)c1	-4%	-29%	?	?
Cc1cc(SCc2sc(-c3ccc(C(F)(F)F)cc3)nc2C)ccc1OCC(=O)O	21%	.	.	.
SMILES	SKOV3 invasion	S16 viability	pS6 MEF inh	PMP22 txn prim
O=C1c2[nH]nc(-c3ccccc3O)c2C(c2ccc(Cl)cc2)N1CCc1ccccc1 (stereo not drawn)	-6%	-27%	16µM*	?
Cc1nc(-c2cccc(NC(=O)Nc3ccc([N+](=O)[O-])cc3)c2)no1	i	28µM*	?	?
CCCS(=O)(=O)c1ncc(Cl)c(C(=O)N(Cc2ccccc2)Cc2ccco2)n1	2.2µM*	2.2µM*	16µM*	6.4µM*
Nc1ccc(C(=O)Nc2cccc(-c3nc(N4CCOCC4)c4oc5ncccc5c4n3)c2)cn1	3%	.	.	.
COc1ccc(NC(=O)CSc2nc3ccccc3nc2N2CCCCC2)cc1	4%	20%	-1%	-19%
Cc1ccc(NC(=O)c2c(C)oc3ccc(O)c(CN(C)Cc4ccccc4)c23)c(C)c1	?	-27%	15µM*	?
Cc1cc(C)cc(NC(=O)c2ccc3c(c2)nnn3C2CCCC2)c1	4%	11µM*	-23%	?
NS(=O)(=O)c1ccc(Nc2nc(OCC3CCCCC3)c3[nH]cnc3n2)cc1	41%	.	.	.
COc1cc(OC)cc(C(=O)Nc2ccc3nc4c(c(Nc5ccc(OC)c(OC)c5)c3c2)CCCC4)c1	?	?	0%	?
CCOc1ccc(-c2nnc(SCC(=O)NCc3ccc(C)cc3)nc2-c2ccc(OCC)c(OC)c2)cc1OC	0%	-21%	0%	-13%
O=C1C2=C(Nc3ccccc3SC2c2ccccc2C(F)(F)F)c2ccccc21 (stereo not drawn)	i	?	?	13µM*
CCOc1ccccc1NC(=O)c1c(NCc2sccc2C)sc2c1CCC(C)C2 (stereo not drawn)	i	7%	15µM*	?
CS(=O)(=O)c1ncc(Cl)c(C(=O)Nc2c(C(=O)Nc3ccccc3)oc3ccccc23)n1	-6%	?	4%	?
COc1cc(C(C)C)c(Oc2cnc(NC(CO)CO)nc2N)cc1I	-8%	.	.	.
O=S(=O)(c1ccccc1)c1nc(-c2cccs2)oc1N1CCCCC1	i	-19%	-6%	?
COc1cc(Cl)c(C)cc1NC(=O)C1CCN(c2nc3ccccc3n3cccc23)CC1	-2%	-6%	15µM*	?
CCOC(=O)c1cc2c(=O)n3ccccc3nc2n(Cc2ccco2)c1=NC(=O)c1ccc(C(C)(C)C)cc1	i	-18%	16%	?
COc1ccc2c(c1)CC[C@@H](CN(C)CC(=O)O)[C@H]2c1ccccc1	4%	.	.	.
COc1cc(Nc2nc(SCC(=O)c3ccc(Cl)c(Cl)c3)nc3ccccc23)cc(OC)c1	i	-6%	12µM*	?
NC(=O)c1ncn([C@@H]2O[C@H](CO)[C@@H](O)[C@@H]2O)n1	-12%	.	.	.
CC(C)CS(=O)(=O)c1oc(-c2ccc(F)cc2)nc1S(=O)(=O)c1ccccc1	?	4.5µM*	0.74µM*	?
CC1C(=O)N2CCCc3cc(S(=O)(=O)Nc4ccc(Br)cc4F)cc1c32 (stereo not drawn)	-1%	-2%	13µM*	4%
NC[C@H]1O[C@H](O[C@H]2[C@@H](O)[C@@H](O[C@H]3O[C@H](CO)[C@@H](O)[C@H](N)[C@@H]3O)[C@H](N)C[C@@H]2N)[C@H](N)C[C@H]1O	2%	.	.	.
Cc1ccc(NC(=O)c2nc(S(=O)(=O)Cc3ccc(F)cc3)ncc2Cl)cc1C	11µM*	10µM*	?	7.3µM*
CC(C)c1ccc(-c2nc(C(N)=O)c3c(n2)n(-c2ccc4c(c2)OCO4)c(=O)n3C)cc1	22%	17%	-10%	?
